About 2,000 (36%) of roughly 5,500 compounds were called active. Another 18% or so got no clear call; they are omitted. No stated cut-off is given here; in the data, active means normalized growth mostly below about 0.91 (no sharp cut-off); inconclusive means no clear call, values can overlap the other calls; inactive means mostly above about 0.92. The list shows a part of the results.
Test: chemical genetic growth profiling, strain panel (AID 1159580);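 further: tested at 20 µM; growth read once vehicle control cultures reached saturation at 30 °C; 1 = growth at the plate median or of vehicle wells; lower values mean less growth of the strain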
Details: growth OD

Measured: normalized growth

C1CCN2CC3CC(CN4CCCCC34)C2C1 (centres undefined)
active: S. cerevisiae deletion strains, locus YLR418C, strain cdc73, hits give low values 0.811 | S. cerevisiae deletion strains, locus YNL307C, strain MCK1, hits give low values 0.294 | S. cerevisiae deletion strains, locus YPR163C, strain tif3, hits give low values 0.873 | S. cerevisiae deletion strains, strain wtn01, hits give low values 0.863
inactive: S. cerevisiae deletion strains, locus YJR043C, strain POL32, hits give low values 1.02 | S. cerevisiae deletion strains, locus YJR075W, strain HOC1, hits give low values 1.01 | S. cerevisiae deletion strains, locus YKL009W, strain mrt4, hits give low values 1.02 | S. cerevisiae deletion strains, locus YKL068W, hits give low values 1.01 | S. cerevisiae deletion strains, locus YKL085W, strain MDH1 (second series), hits give low values 1 | S. cerevisiae deletion strains, locus YKL085W, strain MDH1, hits give low values 1 | S. cerevisiae deletion strains, locus YKL160W, strain elf1, hits give low values 0.991 | S. cerevisiae deletion strains, locus YKL190W, strain CNB1, hits give low values 1 | S. cerevisiae deletion strains, locus YKR001C, strain vps1, hits give low values 0.964 | S. cerevisiae deletion strains, locus YKR026C, strain gcn3, hits give low values 1.02 | S. cerevisiae deletion strains, locus YKR091W, strain srl3, hits give low values 1.01 | S. cerevisiae deletion strains, locus YLL001W, strain dnm1, hits give low values 1.04 | S. cerevisiae deletion strains, locus YLL026W, hits give low values 1.01 | S. cerevisiae deletion strains, locus YLL041C, strain sdh2, hits give low values 1.02 | S. cerevisiae deletion strains, locus YLR027C, strain aat2, hits give low values 1.01 | S. cerevisiae deletion strains, locus YLR039C, strain RIC1, hits give low values 1.04 | S. cerevisiae deletion strains, locus YLR058C, strain SHM2, hits give low values 1.02 | S. cerevisiae deletion strains, locus YLR102C, strain apc9, hits give low values 1.01 | S. cerevisiae deletion strains, locus YLR221C, strain rsa3, hits give low values 1.01 | S. cerevisiae deletion strains, locus YLR258W, strain gsy2, hits give low values 1.02 | S. cerevisiae deletion strains, locus YLR262C, strain YPT6 (second series), hits give low values 1 | S. cerevisiae deletion strains, locus YLR262C, strain YPT6, hits give low values 1.01 | S. cerevisiae deletion strains, locus YLR268W, strain sec22, hits give low values 0.894 | S. cerevisiae deletion strains, locus YLR320W, strain mms22, hits give low values 1.03 | S. cerevisiae deletion strains, locus YLR330W, strain CHS5, hits give low values 1.01 | S. cerevisiae deletion strains, locus YLR342W, strain FKS1 (second series), hits give low values 1.03 | S. cerevisiae deletion strains, locus YLR342W, strain FKS1, hits give low values 1.02 | S. cerevisiae deletion strains, locus YLR357W, strain rsc2, hits give low values 1.04 | S. cerevisiae deletion strains, locus YLR370C, strain arc18, hits give low values 1.02 | S. cerevisiae deletion strains, locus YLR371W, strain rom2, hits give low values 0.967 | S. cerevisiae deletion strains, locus YLR384C, strain iki3, hits give low values 1.02 | S. cerevisiae deletion strains, locus YML016C, strain PPZ1, hits give low values 1.01 | S. cerevisiae deletion strains, locus YML032C, strain rad52, hits give low values 1.03 | S. cerevisiae deletion strains, locus YML120C, strain ndi1, hits give low values 1.01 | S. cerevisiae deletion strains, locus YML124C, strain tub3, hits give low values 1.01 | S. cerevisiae deletion strains, locus YMR058W, strain fet3, hits give low values 1.02 | S. cerevisiae deletion strains, locus YMR078C, strain ctf18, hits give low values 1.02 | S. cerevisiae deletion strains, locus YMR125W, strain sto1, hits give low values 1.06 | S. cerevisiae deletion strains, locus YMR129W, hits give low values 1.03 | S. cerevisiae deletion strains, locus YMR205C, strain PFK2, hits give low values 1.04 | S. cerevisiae deletion strains, locus YMR223W, strain ubp8, hits give low values 0.909 | S. cerevisiae deletion strains, locus YMR231W, strain pep5, hits give low values 1.02 | S. cerevisiae deletion strains, locus YMR263W, strain SAP30, hits give low values 0.997 | S. cerevisiae deletion strains, locus YMR307W, strain GAS1, hits give low values 1.02 | S. cerevisiae deletion strains, locus YNL067W, strain RPL9B, hits give low values 0.988 | S. cerevisiae deletion strains, locus YNL071W, strain lat1, hits give low values 1.02 | S. cerevisiae deletion strains, locus YNL128W, strain TEP1, hits give low values 1.01 | S. cerevisiae deletion strains, locus YNL153C, strain GIM3, hits give low values 0.986 | S. cerevisiae deletion strains, locus YNL209W, strain ssb2, hits give low values 1.02 | S. cerevisiae deletion strains, locus YNL233W, strain BNI4, hits give low values 0.998 | S. cerevisiae deletion strains, locus YNL248C, strain rpa49, hits give low values 1.02 | S. cerevisiae deletion strains, locus YNL250W, strain rad50, hits give low values 1.03 | S. cerevisiae deletion strains, locus YNL271C, strain bni1, hits give low values 1.01 | S. cerevisiae deletion strains, locus YNL298W, strain CLA4, hits give low values 1.01 | S. cerevisiae deletion strains, locus YNL322C, strain KRE1 (second series), hits give low values 1.01 | S. cerevisiae deletion strains, locus YNL322C, strain KRE1, hits give low values 1.01 | S. cerevisiae deletion strains, locus YNR049C, strain mso1, hits give low values 1.02 | S. cerevisiae deletion strains, locus YNR052C, strain pop2, hits give low values 1.02 | S. cerevisiae deletion strains, locus YOL006C, strain TOP1, hits give low values 1.03 | S. cerevisiae deletion strains, locus YOL012C, strain htz1 0.345 | S. cerevisiae deletion strains, locus YOL147C, strain pex11, hits give low values 1.01 | S. cerevisiae deletion strains, locus YOR001W, strain rrp6, hits give low values 1.01 | S. cerevisiae deletion strains, locus YOR061W, strain CKA2, hits give low values 1.01 | S. cerevisiae deletion strains, locus YOR069W, strain VPS5, hits give low values 1.01 | S. cerevisiae deletion strains, locus YOR070C, strain gyp1, hits give low values 1.02 | S. cerevisiae deletion strains, locus YOR080W, strain dia2, hits give low values 1.02 | S. cerevisiae deletion strains, locus YOR083W, strain WHI5, hits give low values 0.99 | S. cerevisiae deletion strains, locus YOR106W, strain vam3, hits give low values 1 | S. cerevisiae deletion strains, locus YOR136W, strain idh2, hits give low values 0.961 | S. cerevisiae deletion strains, locus YOR144C, strain elg1, hits give low values 1.01 | S. cerevisiae deletion strains, locus YOR184W, strain ser1, hits give low values 0.959 | S. cerevisiae deletion strains, locus YOR265W, strain rbl2, hits give low values 1.02 | S. cerevisiae deletion strains, locus YOR270C, strain vph1, hits give low values 1.03 | S. cerevisiae deletion strains, locus YOR290C, strain snf2, hits give low values 0.985 | S. cerevisiae deletion strains, locus YOR316C, strain cot1, hits give low values 1.01 | S. cerevisiae deletion strains, locus YPL051W, strain arl3, hits give low values 0.998 | S. cerevisiae deletion strains, locus YPL055C, strain LGE1, hits give low values 1 | S. cerevisiae deletion strains, locus YPL078C, strain atp4, hits give low values 1 | S. cerevisiae deletion strains, locus YPL106C, strain sse1, hits give low values 1.04 | S. cerevisiae deletion strains, locus YPL240C, strain hsp82, hits give low values 1.03 | S. cerevisiae deletion strains, locus YPL241C, strain CIN2, hits give low values 1.01 | S. cerevisiae deletion strains, locus YPR119W, strain clb2, hits give low values 1 | S. cerevisiae deletion strains, locus YPR141C, strain kar3, hits give low values 1.02 | S. cerevisiae deletion strains, locus YPR167C, strain met16, hits give low values 0.992 | S. cerevisiae strains, strain wild type, hits give low values 1.01

From PubChem BioAssay AID1159580 (chemical genetic matrix, 2015)
